This passage reports Potency results from PubChem BioAssay (Tox21).

Active and inactive are the calls of the source. Entries that show only a call come without a potency. Unless noted, the call rests on the fitted dose curve.

In one assay the target is KiSS-1 receptor (Homo sapiens) (UniProt Q969F8). Nature of the assay: Human kisspeptin (KISS1R) small molecule agonists, calcium flux assay in KISS1R-HEK293 cells (AID 1920064; active means well fitted activation curve with a large enough effect in the repeat runs). Conditions: KISS1R-HEK293, calcium flux fluorescence, agonist; series mostly up to 76.8 µM. In short, it runs like this: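 Calcium flux read-out: kinetic fluorescence at Ex/Em=480/540, 1 s intervals over 3 min, after pin-tool compound addition to dye-loaded KISS1R-HEK293 cells. Fifteen concentrations, triplicates.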
KiSS-1 receptor (Homo sapiens), sequence (Q969F8 whole entry, looked up): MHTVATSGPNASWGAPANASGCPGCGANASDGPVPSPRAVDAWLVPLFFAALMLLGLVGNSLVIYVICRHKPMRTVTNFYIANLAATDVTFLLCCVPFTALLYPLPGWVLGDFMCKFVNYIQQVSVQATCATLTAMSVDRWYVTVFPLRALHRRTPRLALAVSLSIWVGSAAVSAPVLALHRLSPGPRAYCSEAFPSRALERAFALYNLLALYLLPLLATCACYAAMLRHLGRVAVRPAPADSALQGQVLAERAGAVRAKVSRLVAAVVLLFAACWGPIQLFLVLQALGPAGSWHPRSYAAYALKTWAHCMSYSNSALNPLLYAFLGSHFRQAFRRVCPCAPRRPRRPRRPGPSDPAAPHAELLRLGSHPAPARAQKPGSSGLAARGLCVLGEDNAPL
(Calcium flux is commonly read through the fluorescence of an indicator in the cells.)
On to `CC(=O)O[C@]1(C(C)=O)CC[C@H]2[C@@H]3C[C@H](C)C4=CC(=O)CC[C@]4(C)[C@H]3CC[C@@]21C`, for which the Potency result is “inactive”.

Turning to `COC(=O)c1ccc(O)cc1`, the Potency entry is “inactive”.

`CC(=O)CC(C)(C)O`: the Potency result is “inactive”.

For the compound `O=c1[nH]cc(F)c(=O)[nH]1`, the Potency entry is “inactive”.

Regarding `COc1ccc(Cl)cc1C(=O)NCCc1ccc(S(=O)(=O)NC(=O)NC2CCCCC2)cc1`, the Potency result was “inactive”.

On to `CC(=O)OC/C=C(C)/C=C/C=C(C)/C=C/C1=C(C)CCCC1(C)C`, for which the Potency result was “inactive”.

Regarding `CCCCCCCCCCN`, the Potency result was “inactive”.

In the case of `C[C@H]1C[C@H]2[C@@H]3CCC4=CC(=O)C=C[C@]4(C)[C@@]3(F)[C@@H](O)C[C@]2(C)[C@@]1(O)C(=O)CO`, the Potency entry is “inactive”.

On to `CCCCN(CCCC)CCCC`, for which the Potency entry is “inactive”.

In the case of `CCCCCCC(C)O` (stereo not given), the Potency entry is “inactive”.

Turning to `O=[Se](O)O`, the Potency result was “inactive”.

As to `Cc1ccc(S(=O)(=O)NCl)cc1`, the Potency entry was “inactive”.

Take `CC(=O)O[C@]1(C(C)=O)CC[C@H]2[C@@H]3C=C(Cl)C4=CC(=O)CC[C@]4(C)[C@H]3CC[C@@]21C`: the Potency entry was “inactive”.

Regarding `CCC(C)C=O` (stereo not given), the Potency result is “inactive”.

As for `CC1(C)S[C@@H]2[C@H](NC(=O)[C@H](N)c3ccccc3)C(=O)N2[C@H]1C(=O)O`, the Potency result is “inactive”.

`CC(C)[N+](C)(CCOC(=O)C1c2ccccc2Oc2ccccc21)C(C)C`: the Potency result is “inactive”.

Regarding `CC(C)(C)NC(=O)[C@H]1CC[C@H]2[C@@H]3CC[C@H]4NC(=O)C=C[C@]4(C)[C@H]3CC[C@]12C`, the Potency result was “inactive”.

Consider `Cn1c(=O)c2[nH]cnc2n(C)c1=O`, for which the Potency result is “inactive”.

On to `CCCCC/C=C\C/C=C\CCCCCCCC(=O)O`, for which the Potency entry was “inactive”.

`CCCc1c(OCCCCc2nn[nH]n2)ccc(C(C)=O)c1O`: the Potency result was “inactive”.

`CC(=O)c1ccc(O)cc1`: the Potency result was “inactive”.

`NC(=O)c1ccccc1O`: the Potency entry was “inactive”.

On to `CC(C)CC(C)CC(O)CC(C)C` (stereo not given), for which the Potency result is “inactive”.

As for `C[C@]12CCC(=O)C=C1CC[C@@H]1[C@@H]2C(=O)C[C@@]2(C)[C@H]1CC[C@]2(O)C(=O)CO`, the Potency result is “inactive”.

`CC(=O)Nc1ccc(C(=O)O)cc1`: the Potency result was “inactive”.

In the case of `Nc1c2c(nc3ccccc13)CCCC2`, the Potency result is “inactive”.

Take `C[C@H]1C[C@@H]2[C@H]([C@@H](O)C[C@@]3(C)[C@H]2CC[C@]3(O)C(=O)CO)[C@@]2(C)C=CC(=O)C=C12`: the Potency entry is “inactive”.

`C=CCNC(N)=S`: the Potency entry was “inactive”.

As for `CC(=O)Nc1ccc(C(=O)CCl)cc1`, the Potency result was “inactive”.

`CCOC(N)=O`: the Potency result is “inactive”.

For `NC(=O)NO`, the Potency entry was “inactive”.

Take `O=C(O)CN(CC(=O)O)CC(=O)O`: the Potency entry is “inactive”.

Consider `CN1C(C(=O)Nc2ccccn2)=C(O)c2ccccc2S1(=O)=O`, for which the Potency entry was “inactive”.

For `O=CCCCC=O`, the Potency entry was “inactive”.

As to `COCCc1ccc(OCC(O)CNC(C)C)cc1` (stereo not given), the Potency result is “inactive”.

Turning to `CCN(CC)CCOC(=O)c1ccc(N)cc1`, the Potency entry is “inactive”.

For `CC(C)Cc1ccc(C(C)C(=O)O)cc1` (stereo not given), the Potency entry is “inactive”.

Take `O=c1c(-c2ccc(O)cc2)coc2cc(O)cc(O)c12`: the Potency entry is “inactive”.

As for `CCc1ccc(CCOc2ccc(CC3SC(=O)NC3=O)cc2)nc1` (stereo not given), the Potency result is “inactive”.

For `Cc1nnc(NS(=O)(=O)c2ccc(N)cc2)s1`, the Potency entry is “inactive”.

Tested on in a further assay: not listed separately
Nature of the assay: G protein-coupled receptor (GPCR) small molecule agonists, calcium flux assay: HEK293 wild type cell line counter screen (AID 1920065). The settings on record: HEK293 WT calcium flux, fluorescence, agonist mode; series mostly up to 57.6 µM. In short, it runs like this:
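Agonist mode; 18 h seeding at 37 C, 1 h dye load at 37 C; compounds pinned from DMSO, ATP as positive control; kinetic fluorescence 480/540 nm, 3 min, 1 s reads; 15 concentrations, triplicate.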
Take `CC(=O)O[C@]1(C(C)=O)CC[C@H]2[C@@H]3C[C@H](C)C4=CC(=O)CC[C@]4(C)[C@H]3CC[C@@]21C`: the Potency result is “inactive”.

Regarding `COC(=O)c1ccc(O)cc1`, the Potency entry is “inactive”.

With `CC(=O)CC(C)(C)O`, the Potency entry was “inactive”.

With `O=c1[nH]cc(F)c(=O)[nH]1`, the Potency result was “inactive”.

For the compound `COc1ccc(Cl)cc1C(=O)NCCc1ccc(S(=O)(=O)NC(=O)NC2CCCCC2)cc1`, the Potency entry is “inactive”.

On to `CC(=O)OC/C=C(C)/C=C/C=C(C)/C=C/C1=C(C)CCCC1(C)C`, for which the Potency result is “inactive”.

As for `CCCCCCCCCCN`, the Potency entry is “inactive”.

Consider `C[C@H]1C[C@H]2[C@@H]3CCC4=CC(=O)C=C[C@]4(C)[C@@]3(F)[C@@H](O)C[C@]2(C)[C@@]1(O)C(=O)CO`, for which the Potency entry was “inactive”.

For the compound `CCCCN(CCCC)CCCC`, the Potency entry is “inactive”.

For `CCCCCCC(C)O` (stereo not given), the Potency entry was “inactive”.

Take `O=[Se](O)O`: the Potency result is “inactive”.

`Cc1ccc(S(=O)(=O)NCl)cc1`: the Potency result was “inactive”.

On to `CC(=O)O[C@]1(C(C)=O)CC[C@H]2[C@@H]3C=C(Cl)C4=CC(=O)CC[C@]4(C)[C@H]3CC[C@@]21C`, for which the Potency result was “inactive”.

Consider `CCC(C)C=O` (stereo not given), for which the Potency entry is “inactive”.

For `CC1(C)S[C@@H]2[C@H](NC(=O)[C@H](N)c3ccccc3)C(=O)N2[C@H]1C(=O)O`, the Potency result is “inactive”.

As to `CC(C)[N+](C)(CCOC(=O)C1c2ccccc2Oc2ccccc21)C(C)C`, the Potency entry was “inactive”.

In the case of `CC(C)(C)NC(=O)[C@H]1CC[C@H]2[C@@H]3CC[C@H]4NC(=O)C=C[C@]4(C)[C@H]3CC[C@]12C`, the Potency entry was “inactive”.

For `Cn1c(=O)c2[nH]cnc2n(C)c1=O`, the Potency result is “inactive”.

With `CCCCC/C=C\C/C=C\CCCCCCCC(=O)O`, the Potency result was “inactive”.

With `CCCc1c(OCCCCc2nn[nH]n2)ccc(C(C)=O)c1O`, the Potency entry was “inactive”.

`CC(=O)c1ccc(O)cc1`: the Potency entry is “inactive”.

`NC(=O)c1ccccc1O`: the Potency result is “inactive”.

Turning to `CC(C)CC(C)CC(O)CC(C)C` (stereo not given), the Potency entry is “inactive”.

Turning to `C[C@]12CCC(=O)C=C1CC[C@@H]1[C@@H]2C(=O)C[C@@]2(C)[C@H]1CC[C@]2(O)C(=O)CO`, the Potency entry was “inactive”.

As for `CC(=O)Nc1ccc(C(=O)O)cc1`, the Potency entry was “inactive”.

With `Nc1c2c(nc3ccccc13)CCCC2`, the Potency result is “inactive”.

With `C[C@H]1C[C@@H]2[C@H]([C@@H](O)C[C@@]3(C)[C@H]2CC[C@]3(O)C(=O)CO)[C@@]2(C)C=CC(=O)C=C12`, the Potency entry was “inactive”.

Consider `C=CCNC(N)=S`, for which the Potency entry was “inactive”.

`CC(=O)Nc1ccc(C(=O)CCl)cc1`: the Potency entry was “inactive”.

Turning to `CCOC(N)=O`, the Potency result was “inactive”.

Take `NC(=O)NO`: the Potency entry is “inactive”.

With `O=C(O)CN(CC(=O)O)CC(=O)O`, the Potency result is “inactive”.

With `CN1C(C(=O)Nc2ccccn2)=C(O)c2ccccc2S1(=O)=O`, the Potency result is “inactive”.

As for `O=CCCCC=O`, the Potency result is “inactive”.

Regarding `COCCc1ccc(OCC(O)CNC(C)C)cc1` (stereo not given), the Potency result was “inactive”.

As for `CCN(CC)CCOC(=O)c1ccc(N)cc1`, the Potency entry is “inactive”.

With `CC(C)Cc1ccc(C(C)C(=O)O)cc1` (stereo not given), the Potency entry is “inactive”.

On to `O=c1c(-c2ccc(O)cc2)coc2cc(O)cc(O)c12`, for which the Potency result is “inactive”.

As for `CCc1ccc(CCOc2ccc(CC3SC(=O)NC3=O)cc2)nc1` (stereo not given), the Potency entry was “inactive”.

Consider `Cc1nnc(NS(=O)(=O)c2ccc(N)cc2)s1`, for which the Potency entry is “inactive”.
